Test: Peg3 promoter luciferase inhibitors, potency, dose response, cell-based, HeLa, CREF/GAPDH counter-screen panel (AID 624167)
Settings: CREF/GAPDH counter-screens; run 2, dose range 1, at 100 µM (top of the series)

Structure (SMILES)	inhibition [%]
Cc1ccc(C(C[N+](=O)[O-])Sc2ccc(N)cc2)cc1 (stereo not drawn)	99.2
CN(C)c1c([N+](=O)[O-])cc(N2C(=O)C=CC2=O)cc1[N+](=O)[O-]	98.5
CCCCCCCn1c(=N)n(CC(=O)c2ccco2)c2ccccc21	90.6
Cc1cc(C)c2sc(NNC(=O)c3ccc(S(=O)(=O)N4CCc5ccccc5C4)cc3)nc2c1	62
Cc1oc(-c2ccc3c(c2)OCCO3)cc1C(=O)O	97.9
CCOc1cccc(/C=N/NC(=S)Nc2cc(S(=O)(=O)N3CCOCC3)ccc2N2CCOCC2)c1O	-7.85
CCC(c1ccc(O)c(O)c1)C(CC)c1ccc(O)c(O)c1 (stereo not drawn)	99.5
Cc1ccc(OCC(=O)c2cc(C)n(Cc3ccco3)c2C)c([N+](=O)[O-])n1	66.6
CCCC(=O)NC(c1ccc(C)cc1)c1ccc2cccnc2c1O (stereo not drawn)	57.9
CCC(C)Cn1c(O)cc2nn(-c3nc4ccccc4s3)c(=O)c-2c1C (stereo not drawn)	95.7
CS(=O)(=O)Nc1cccc(NC(=O)C2Cc3c(-c4cccc(F)c4)ccnc3O2)c1 (stereo not drawn)	73.6
CC(C)CC1C(=O)N(Cc2cn(Cc3ccco3)nn2)CCS(=O)(=O)N1Cc1ccc(-c2ccc(F)cc2)cc1 (stereo not drawn)	54.7
COc1ccc(/C=C2/CCCC(CN(C)C)C2=O)cc1 (stereo not drawn)	67.1
O=C(Nc1ccccc1)c1nc[nH]c1C(=O)NCCCCCCNC(=O)c1[nH]cnc1C(=O)Nc1ccccc1	83
CCCC(=O)NC(c1ccc(C(C)C)cc1)c1ccc2cccnc2c1O (stereo not drawn)	45.7
O=C(CNc1ccccc1)N/N=C/c1c(O)ccc2ccccc12	63.7
COc1ccc(-n2cc(-c3ccccc3)c3c(N4CCOCC4)ncnc32)cc1	91.3

Structure (SMILES)	inhibition [%]
Cc1ccsc1/C=N/Nc1cccc(C(=O)O)c1	96.5
CC(=O)c1sc2c(c1OC(=O)c1ccc(Cl)cc1Cl)c(=O)n(-c1ccccc1)c(=S)n2-c1ccccc1	79.3
COc1ccc2c(c1)c(=Cc1ccc(N(C)C)cc1)c1cc(-c3ccccc3)[n+](C)n12	99.9
COC1CC(C)C(OC)c2cc(O)cc(c2O)NC(=O)C(C)=CC=CC(C)C(OC(N)=O)C(C)=CC(C)C1OC (stereo not drawn)	84.8
COc1ccccc1Nc1nc(-c2sc(NC(=O)c3ccco3)nc2C)cs1	19.4
O=[N+]([O-])c1nn(-c2ccc3c(c2)OCCO3)n(O)c1=Nc1ccc(Cl)cc1	80.8
CCCCC(=O)NC(c1ccc(OC)cc1)c1ccc2cccnc2c1O (stereo not drawn)	20.5
C=CCn1c(C)cc(C(=O)COc2ccc(C)nc2[N+](=O)[O-])c1C	51.8
CN(C)S(=O)(=O)c1ccc(-c2csc(N/N=C/c3ccc(O)cc3)n2)cc1	91.1
CS(=O)(=O)c1ccc(-c2cn3cc(C(=O)O)ccc3n2)cc1	78.3
O=C(/C=C/c1ccc(Cl)c([N+](=O)[O-])c1)c1ccc(O)cc1	99.5
Cc1ccc(/C=C2\SC(=S)N(CCCC(=O)Nc3ccccn3)C2=O)cc1	76.5
Cc1cc(C)c(C)c(S(=O)(=O)N2CCN(C(=O)c3cc(=O)[nH]c4ccccc34)CC2)c1C	80.6
NC(C(=O)O)C1ON=C(Cl)C1O (stereo not drawn)	70.1
CC1=NOC(=O)/C1=C\c1ccc(-c2ccccc2Br)o1	98.7
Cc1cc(Br)ccc1NC(=O)CNC(=O)Cn1ncc(Cl)c(Cl)c1=O	98.9

Reference: PubChem BioAssay AID624167 (Sanford-Burnham Center for Chemical Genomics, 2012)
